The panel holds about 83,000 compounds, 20% with a hit somewhere; the sample as a whole holds those more often.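 Treatment: one concentration, 48 hours, 96-well format. Scoring: percent growth, with anything below 10 considered active.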 Values without a mark were called inactive. Active and inactive are the calls of the source.
Tested on: MCF7 breast
Assay: NCI-60 one-dose screen, 48 h (100 = growth as untreated, 0 = no growth, -100 = all killed)
Details: 10 µM unless noted

SMILES | growth
CCOP1(=O)CC(C)=C(Cl)C(P(=O)(O)O)C1 (configuration not stated) | 109%
O=Nc1c(-c2c(O)[nH]c3cc(Br)ccc23)[nH]c2ccccc12 | -40% (active)
C=CCNC(=S)NNc1ccc([N+](=O)[O-])cn1 | 88.4%
CCOC(=O)NNc1[nH]c(-c2ccc(OC)cc2)cc1C#N | 69.2%
C=CCC(CCC(CC=C)C(=O)OCC)C(=O)OCC (configuration not stated) | 89.6%
O=C(CCl)NC1c2ccccc2Oc2ccccc21 | 45.8%
O=C(N/N=C\c1ccc(Cl)cc1)C(=O)N/N=C\c1ccc(Cl)cc1 | 96.5%
C=C(NC(=O)[C@H](C(C)C)N(C)c1cccc2[nH]ccc12)C(=O)OC | 99.6%
COc1ccc(C2=NN(C(=O)c3cc(-c4ccc(C)cc4)nc4ccccc34)C(c3cc(-c4ccccc4)nn3-c3ccccc3)C2)cc1 (configuration not stated) | 88.4%
COc1ccc(C(=O)N2N=C(c3ccc(Br)cc3)CC2c2cn(-c3ccccc3)nc2-c2ccccc2)cc1 (configuration not stated) | 33.8%
CC(=O)O.[In] | 108%
COc1ccc(NC(=O)/C=C(C)/C=C/C=C(C)/C=C/C2=C(C)CCCC2(C)C)cc1 | 73.7%
CCOC(=O)CCCCCCCCC(=O)OCC | 102%
COC(=O)C(N)CC(C)C (configuration not stated) | 98.3%
O=C(/C=C1\C(=O)N(Cc2ccc([N+](=O)[O-])cc2)c2ccccc21)c1ccc(OCCN2CCCCC2)cc1 | -47.5% (active)
Cc1ccc2c(O)c(O)cc(NC(C)CCCN)c2n1 (configuration not stated) | 13.3%
N/C(=N\O)c1ccncc1 | 97.2%
COc1cc(/C=C/C(=O)c2ccc(F)cc2)ccc1OCCCCOc1cc2c(cc1OC)C(=O)N1CCCC1C=N2 (configuration not stated) | -19.5% (active)
COc1cc(-c2cc3cnccc3c3nc(N)c4ccncc4c23)cc(OC)c1OC | 29.8%
CC[n+]1c(C)ccc2cc(C)ccc21 | 94.1%

SMILES | growth
O=C(/C=C/c1ccc(Br)cc1)c1ccccc1 | 8.28% (active)
CCN(CC)CCNc1ncnc2c1cnn2-c1ccc(Cl)cc1 | 75%
C/C(=C\c1ccc2ccccc2c1)[N+](=O)[O-] | -50.9% (active)
Oc1ccccc1/C=N/N=C/c1c(O)ccc2ccccc12 | 52.7%
CC(=O)CC(=O)OC/C=C(/C)CCC=C(C)C | 99.6%
COc1cccc2c1nc1cccc(OC)c1[n+]2[O-] | 32.8%
COc1ccc(/C=C2\SC(=O)N(Cc3cc(=O)oc4ccc(OC)cc34)C2=O)cc1 | 82.5%
CCCCCSc1ccc2nc(NC(=O)OCC)sc2c1 | 13.9%
CCNc1nnc(COc2ccc(CNC(=O)CCCC/C=C/C(C)C)cc2OC)o1 | 95.2%
CCCCCCCCCCN1CC2CCCCC2C1 (configuration not stated) | 65%
CCCCCCCCCCCCCCCC[n+]1cccc(C#N)c1 | 38.5%
Nc1nc2c(c3ncncc13)C(c1cccc(C(F)(F)F)c1)Cc1ncncc1-2 (configuration not stated) | 19.2%
O=P(OCCCl)(OCCCl)C(O)c1ccccc1Cl (configuration not stated) | 99%
CCCCCCCCCCCCOC(=N)N(C)C | 94.1%
COC(=O)C(C(=O)OC)C(Br)C(Br)C(Br)c1ccccc1 (configuration not stated) | 8.14% (active)
CCCCCCCCCC(C)NC(=O)CCl (configuration not stated) | 86.2%
CC1=C(C)C[C@]2(C(=O)O[C@H]3CCCC[C@@H]32)[S@](=O)C1 | 95%
CCCCN(CCC)CCCCCCCCCCN1CCCc2ccccc21 | 76.2%
CCCCCCCCCC[N+](C)(C)N | 98%
COc1ccc(-c2nnc(SCC(=O)Nc3ccc(C(=O)/C=C/c4cc(OC)c(OC)c(OC)c4)cc3)n2-c2ccccc2)cc1OC | 1.19% [100 µM] (active)

Tested on: HCT-116 colon
Assay: as above
Details: 10 µM unless noted

SMILES | growth
O=Nc1c(-c2c(O)[nH]c3cc(Br)ccc23)[nH]c2ccccc12 | -67.3% (active)
C=CCC(CCC(CC=C)C(=O)OCC)C(=O)OCC (configuration not stated) | 100%
COc1ccc(C2=NN(C(=O)c3cc(-c4ccc(C)cc4)nc4ccccc34)C(c3cc(-c4ccccc4)nn3-c3ccccc3)C2)cc1 (configuration not stated) | 81.4%
COc1ccc(C(=O)N2N=C(c3ccc(Br)cc3)CC2c2cn(-c3ccccc3)nc2-c2ccccc2)cc1 (configuration not stated) | -23.3% (active)
CC(=O)O.[In] | 106%
CCOC(=O)CCCCCCCCC(=O)OCC | 110%
COC(=O)C(N)CC(C)C (configuration not stated) | 93.5%
Cc1ccc2c(O)c(O)cc(NC(C)CCCN)c2n1 (configuration not stated) | 34.7%
N/C(=N\O)c1ccncc1 | 102%
COc1cc(-c2cc3cnccc3c3nc(N)c4ccncc4c23)cc(OC)c1OC | 35.1%
CC[n+]1c(C)ccc2cc(C)ccc21 | 97.1%
O=C(/C=C/c1ccc(Br)cc1)c1ccccc1 | 61.6%
Oc1ccccc1/C=N/N=C/c1c(O)ccc2ccccc12 | 83%
COc1ccc(/C=C2\SC(=O)N(Cc3cc(=O)oc4ccc(OC)cc34)C2=O)cc1 | 82.8%
Nc1nc2c(c3ncncc13)C(c1cccc(C(F)(F)F)c1)Cc1ncncc1-2 (configuration not stated) | 18.5%
O=P(OCCCl)(OCCCl)C(O)c1ccccc1Cl (configuration not stated) | 107%
CCCCN(CCC)CCCCCCCCCCN1CCCc2ccccc21 | 58.3%

Source: PubChem BioAssay (NCI)
